The record followed here is the supplement of paper PMC11001985.

UniProt Q86UT6, sequence (Q86UT6 whole entry): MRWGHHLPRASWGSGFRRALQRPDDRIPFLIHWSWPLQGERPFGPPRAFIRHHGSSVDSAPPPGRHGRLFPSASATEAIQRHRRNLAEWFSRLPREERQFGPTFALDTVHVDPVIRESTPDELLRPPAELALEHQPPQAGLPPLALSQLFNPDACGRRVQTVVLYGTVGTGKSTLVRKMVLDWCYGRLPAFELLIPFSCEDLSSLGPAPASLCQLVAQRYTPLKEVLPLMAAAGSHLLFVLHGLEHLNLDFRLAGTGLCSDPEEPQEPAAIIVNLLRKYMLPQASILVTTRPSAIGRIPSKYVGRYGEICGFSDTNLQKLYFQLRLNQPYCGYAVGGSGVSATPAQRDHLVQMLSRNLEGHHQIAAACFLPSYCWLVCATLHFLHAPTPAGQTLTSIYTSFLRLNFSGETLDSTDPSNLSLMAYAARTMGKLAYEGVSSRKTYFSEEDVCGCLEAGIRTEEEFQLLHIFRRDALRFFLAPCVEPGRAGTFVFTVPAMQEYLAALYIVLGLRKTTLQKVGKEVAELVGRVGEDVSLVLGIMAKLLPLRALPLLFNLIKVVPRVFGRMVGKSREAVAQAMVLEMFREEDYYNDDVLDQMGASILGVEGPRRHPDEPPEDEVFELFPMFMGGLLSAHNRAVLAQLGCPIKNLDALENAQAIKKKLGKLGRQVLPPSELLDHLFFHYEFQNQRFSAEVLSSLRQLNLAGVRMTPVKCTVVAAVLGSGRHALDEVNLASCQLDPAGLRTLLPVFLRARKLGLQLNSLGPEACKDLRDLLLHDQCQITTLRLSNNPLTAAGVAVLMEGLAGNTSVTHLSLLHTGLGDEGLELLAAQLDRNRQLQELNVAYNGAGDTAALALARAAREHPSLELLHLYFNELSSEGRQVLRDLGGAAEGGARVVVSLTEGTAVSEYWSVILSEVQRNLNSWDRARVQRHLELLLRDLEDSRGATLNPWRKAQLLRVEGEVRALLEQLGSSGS
UniProt P26038, sequence (P26038 whole entry): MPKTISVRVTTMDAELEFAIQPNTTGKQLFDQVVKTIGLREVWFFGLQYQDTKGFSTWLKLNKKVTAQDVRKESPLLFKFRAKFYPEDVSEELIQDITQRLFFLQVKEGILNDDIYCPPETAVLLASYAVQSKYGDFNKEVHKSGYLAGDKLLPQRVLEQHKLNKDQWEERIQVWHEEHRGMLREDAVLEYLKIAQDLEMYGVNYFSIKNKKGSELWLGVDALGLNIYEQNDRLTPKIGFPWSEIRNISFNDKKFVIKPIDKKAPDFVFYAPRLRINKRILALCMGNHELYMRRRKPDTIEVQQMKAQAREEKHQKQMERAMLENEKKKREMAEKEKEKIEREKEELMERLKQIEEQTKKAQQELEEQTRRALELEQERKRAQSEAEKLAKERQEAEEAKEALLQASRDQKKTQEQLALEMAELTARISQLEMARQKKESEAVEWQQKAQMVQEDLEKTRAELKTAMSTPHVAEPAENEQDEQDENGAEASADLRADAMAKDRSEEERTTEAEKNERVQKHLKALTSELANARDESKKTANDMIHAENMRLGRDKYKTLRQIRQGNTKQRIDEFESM
UniProt P06576, sequence (P06576 whole entry): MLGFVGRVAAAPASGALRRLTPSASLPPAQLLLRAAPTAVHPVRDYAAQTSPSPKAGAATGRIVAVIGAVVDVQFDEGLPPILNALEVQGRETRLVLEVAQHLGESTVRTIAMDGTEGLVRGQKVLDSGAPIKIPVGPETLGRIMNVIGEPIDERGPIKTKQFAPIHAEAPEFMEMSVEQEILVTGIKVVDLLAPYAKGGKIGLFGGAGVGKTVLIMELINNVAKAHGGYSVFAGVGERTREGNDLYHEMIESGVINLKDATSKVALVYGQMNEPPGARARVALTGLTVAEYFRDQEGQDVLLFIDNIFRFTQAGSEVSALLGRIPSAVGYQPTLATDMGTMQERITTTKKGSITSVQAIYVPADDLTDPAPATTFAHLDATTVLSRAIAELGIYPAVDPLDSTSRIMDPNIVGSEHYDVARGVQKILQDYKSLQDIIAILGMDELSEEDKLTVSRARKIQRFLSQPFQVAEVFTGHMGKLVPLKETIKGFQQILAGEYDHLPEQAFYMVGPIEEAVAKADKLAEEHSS
UniProt P11021, sequence (P11021 whole entry): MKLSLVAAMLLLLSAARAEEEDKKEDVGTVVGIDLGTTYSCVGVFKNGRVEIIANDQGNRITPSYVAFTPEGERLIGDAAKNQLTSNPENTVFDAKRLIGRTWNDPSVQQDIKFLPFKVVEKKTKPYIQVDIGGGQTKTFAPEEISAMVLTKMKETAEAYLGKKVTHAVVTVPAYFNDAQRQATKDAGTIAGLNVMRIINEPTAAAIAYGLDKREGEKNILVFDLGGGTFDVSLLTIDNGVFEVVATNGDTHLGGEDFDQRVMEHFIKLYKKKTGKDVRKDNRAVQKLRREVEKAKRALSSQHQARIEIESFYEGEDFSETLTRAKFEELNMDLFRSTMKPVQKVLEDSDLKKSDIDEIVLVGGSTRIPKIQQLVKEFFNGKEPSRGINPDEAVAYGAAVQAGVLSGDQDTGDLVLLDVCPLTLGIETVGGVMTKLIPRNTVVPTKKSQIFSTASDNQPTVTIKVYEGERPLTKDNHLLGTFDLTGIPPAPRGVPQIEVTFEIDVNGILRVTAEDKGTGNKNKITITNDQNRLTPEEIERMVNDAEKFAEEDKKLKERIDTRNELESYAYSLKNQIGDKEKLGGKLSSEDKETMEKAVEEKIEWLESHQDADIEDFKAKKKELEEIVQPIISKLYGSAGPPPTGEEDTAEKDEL
UniProt Q16363, sequence (Q16363 whole entry): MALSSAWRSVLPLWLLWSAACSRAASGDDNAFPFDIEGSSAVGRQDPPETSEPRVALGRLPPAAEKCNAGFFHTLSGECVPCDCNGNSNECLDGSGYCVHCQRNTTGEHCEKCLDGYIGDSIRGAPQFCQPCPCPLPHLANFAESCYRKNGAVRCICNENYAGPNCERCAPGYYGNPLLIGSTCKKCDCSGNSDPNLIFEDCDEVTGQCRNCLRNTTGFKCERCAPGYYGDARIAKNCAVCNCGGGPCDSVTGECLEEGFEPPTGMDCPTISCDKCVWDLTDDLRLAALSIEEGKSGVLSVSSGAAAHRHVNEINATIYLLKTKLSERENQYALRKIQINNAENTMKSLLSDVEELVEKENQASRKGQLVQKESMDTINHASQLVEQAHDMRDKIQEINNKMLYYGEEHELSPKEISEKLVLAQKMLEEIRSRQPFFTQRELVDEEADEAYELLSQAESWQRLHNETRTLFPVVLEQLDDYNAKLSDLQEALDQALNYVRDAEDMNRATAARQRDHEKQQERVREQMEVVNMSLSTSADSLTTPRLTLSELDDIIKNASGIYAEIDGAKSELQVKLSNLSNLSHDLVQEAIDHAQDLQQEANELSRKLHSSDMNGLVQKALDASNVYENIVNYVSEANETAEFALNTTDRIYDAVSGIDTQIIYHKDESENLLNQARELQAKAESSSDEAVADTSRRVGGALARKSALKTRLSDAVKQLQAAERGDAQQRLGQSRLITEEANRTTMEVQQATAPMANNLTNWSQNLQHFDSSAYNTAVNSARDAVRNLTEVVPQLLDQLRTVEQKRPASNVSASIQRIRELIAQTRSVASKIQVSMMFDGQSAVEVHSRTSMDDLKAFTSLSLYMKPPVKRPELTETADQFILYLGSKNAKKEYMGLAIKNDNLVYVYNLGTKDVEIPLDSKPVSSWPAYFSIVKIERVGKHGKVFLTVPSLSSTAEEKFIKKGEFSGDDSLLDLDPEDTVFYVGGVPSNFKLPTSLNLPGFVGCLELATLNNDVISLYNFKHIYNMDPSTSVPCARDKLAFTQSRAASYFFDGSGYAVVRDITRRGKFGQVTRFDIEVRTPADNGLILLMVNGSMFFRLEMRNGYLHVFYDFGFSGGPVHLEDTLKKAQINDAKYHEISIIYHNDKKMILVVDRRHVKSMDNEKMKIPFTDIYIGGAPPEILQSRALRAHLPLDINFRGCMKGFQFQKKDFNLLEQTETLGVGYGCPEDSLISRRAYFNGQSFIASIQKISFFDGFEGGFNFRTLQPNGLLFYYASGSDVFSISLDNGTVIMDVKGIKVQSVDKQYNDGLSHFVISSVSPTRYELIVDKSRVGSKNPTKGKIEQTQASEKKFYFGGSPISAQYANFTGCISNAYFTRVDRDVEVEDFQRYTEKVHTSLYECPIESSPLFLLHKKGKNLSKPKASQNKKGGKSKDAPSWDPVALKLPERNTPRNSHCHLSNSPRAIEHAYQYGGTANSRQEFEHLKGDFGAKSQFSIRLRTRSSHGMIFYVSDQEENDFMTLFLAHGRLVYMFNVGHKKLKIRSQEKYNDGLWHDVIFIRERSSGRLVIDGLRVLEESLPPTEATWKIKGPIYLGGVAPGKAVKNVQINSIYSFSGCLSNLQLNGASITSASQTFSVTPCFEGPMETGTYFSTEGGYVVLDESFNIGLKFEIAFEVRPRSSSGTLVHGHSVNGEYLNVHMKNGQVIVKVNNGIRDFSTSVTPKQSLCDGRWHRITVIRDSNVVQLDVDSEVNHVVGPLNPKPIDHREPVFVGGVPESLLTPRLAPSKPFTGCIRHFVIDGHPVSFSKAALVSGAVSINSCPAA
UniProt Q13442, sequence (Q13442 whole entry): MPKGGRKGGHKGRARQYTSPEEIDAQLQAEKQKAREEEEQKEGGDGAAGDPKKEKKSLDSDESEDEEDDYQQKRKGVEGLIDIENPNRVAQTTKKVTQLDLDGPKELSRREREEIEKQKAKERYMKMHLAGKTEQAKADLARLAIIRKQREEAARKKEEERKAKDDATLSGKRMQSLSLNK
UniProt Q16629, sequence (Q16629 whole entry): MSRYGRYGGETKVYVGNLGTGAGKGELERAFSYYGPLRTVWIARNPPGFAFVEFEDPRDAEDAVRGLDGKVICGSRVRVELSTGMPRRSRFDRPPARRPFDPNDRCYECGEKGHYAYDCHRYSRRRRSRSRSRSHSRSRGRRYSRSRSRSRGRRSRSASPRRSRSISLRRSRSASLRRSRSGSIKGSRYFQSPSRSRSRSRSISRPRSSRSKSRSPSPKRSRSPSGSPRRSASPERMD

Compound in this assay: C#CCNC(=O)CCSSCCC(=O)NCCc1ccc(C=O)c(C=O)c1
Nature of the assay: lysine labeling ratio R10:1 (500 µM / 50 µM probe), SILAC-ABPP in living cells; higher = lower intrinsic lysine reactivity toward the probe, active = 2 or less. The conditions noted are these: HeLa; probe concentrations 500 vs 50 µM. In outline:
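The two probe levels, 50 µM and 500 µM, of an alkyne-tagged, disulfide-linked lysine probe were applied to living light and heavy SILAC HeLa cells in PBS at room temperature, and the labels were run in both forward and reverse orientation. Mixed lysates underwent biotin-azide click chemistry, trypsin digestion, neutravidin capture, DTT release and alkylation before LC-MS/MS on a TIMS-TOF Pro. R is the filtered median high-probe/low-probe MS1 peptide ratio for each lysine, summarised as the median over forward and reverse replicates. Nothing above 20 is reported; such values are set to 20.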
Regarding “LY6D (lysine site: K46) (UniProt Q14210)”, the “lysine labeling ratio R10:1” value is 1.33 (active).
With “TXNRD1 (lysine site: K405) (UniProt Q16881)”, the “lysine labeling ratio R10:1” value was 5.51 (inactive).
To UniProt Q99623 (lysine site: K200) belongs 2.34 (inactive); to “CLTC (lysine site: K637) (UniProt Q00610)”, 2.63 (inactive).
For “KRT18 (lysine site: K417) (UniProt P05783)”, the “lysine labeling ratio R10:1” value was 10.9 (inactive).
To “CYB5R3 (lysine site: K42) (UniProt P00387)” belongs 3.81 (inactive).
For the target UniProt P06576 (lysine site: K133), the “lysine labeling ratio R10:1” value was 3.53 (inactive).
For the target UniProt P22413 (lysine site: K465), the “lysine labeling ratio R10:1” value was 1.52 (active).
With “MSN (lysine site: K501) (UniProt P26038)”, the “lysine labeling ratio R10:1” value was 5.08 (inactive).
Take “HMGN2 (lysine site: K16) (UniProt P05204)”: the “lysine labeling ratio R10:1” value was 1.78 (active).
“FBLN1 (lysine site: K59) (UniProt P23142)”: the “lysine labeling ratio R10:1” value was 1.25 (active).
“FRAS1 (lysine site: K2396) (UniProt Q86XX4)”: the “lysine labeling ratio R10:1” value is 1.59 (active).
As to “HSPD1 (lysine site: K133) (UniProt P10809)”, the “lysine labeling ratio R10:1” value is 3.96 (inactive).
As to “HSPA5 (lysine site: K353) (UniProt P11021)”, the “lysine labeling ratio R10:1” value was 3.4 (inactive).
To “EGFR (lysine site: K294) (UniProt P00533)” belongs 3.59 (inactive); to “NSUN2 (lysine site: K257) (UniProt Q08J23)”, 1.71 (active); to UniProt P02768 (lysine site: K499), 7.98 (inactive).
As to “CD97 (lysine site: K483) (UniProt P48960)”, the “lysine labeling ratio R10:1” value is 5.15 (inactive).
On to “HSPA9 (lysine site: K625) (UniProt P38646)”, for which the “lysine labeling ratio R10:1” value is 3.75 (inactive).
To “NLRX1 (lysine site: K301) (UniProt Q86UT6)” belongs 2.38 (inactive); to “SH3BP4 (lysine site: K679) (UniProt Q9P0V3)”, 3.02 (inactive); to UniProt Q9UHA4 (lysine site: K12), 3.79 (inactive).
On to “PDAP1 (lysine site: K181) (UniProt Q13442)”, for which the “lysine labeling ratio R10:1” value is 1.83 (active).
Turning to “F11R (lysine site: K63) (UniProt Q9Y624)”, the “lysine labeling ratio R10:1” value was 2.75 (inactive).
The figure for UniProt Q9UHN6 (lysine site: K376) is 3.02 (inactive); for “LRPAP1 (lysine site: K107) (UniProt P30533)” it is 1.78 (active); for UniProt P15941 (lysine site: K1125) it is 3 (inactive).
Take UniProt Q15046 (lysine site: K479): the “lysine labeling ratio R10:1” value is 1.78 (active).
With “SPTBN1 (lysine site: K1913) (UniProt Q01082)”, the “lysine labeling ratio R10:1” value was 4.33 (inactive).
Turning to UniProt Q16629 (lysine site: K24), the “lysine labeling ratio R10:1” value is 3 (inactive).
“MYH9 (lysine site: K860) (UniProt P35579)”: the “lysine labeling ratio R10:1” value was 2.67 (inactive).
As to “IGF2R (lysine site: K2197) (UniProt P11717)”, the “lysine labeling ratio R10:1” value was 8.12 (inactive).
Regarding “ITGA3 (lysine site: K638) (UniProt P26006)”, the “lysine labeling ratio R10:1” value is 5.04 (inactive).
To “TGFBR3 (lysine site: K672) (UniProt Q03167)” belongs 0.83 (active); to UniProt Q15149 (lysine site: K1055), 1.98 (active).
As to “XRCC5 (lysine site: K481) (UniProt P13010)”, the “lysine labeling ratio R10:1” value is 1.45 (active).
For UniProt Q16363 (lysine site: K717), the “lysine labeling ratio R10:1” value is 0.58 (active).
For “RPL5 (lysine site: K27) (UniProt P46777)”, the “lysine labeling ratio R10:1” value is 1.97 (active).
Take “EZR (lysine site: K143) (UniProt P15311)”: the “lysine labeling ratio R10:1” value is 2.46 (inactive).
The figure for UniProt P25705 (lysine site: K230) is 2.24 (inactive).
